The source of these data is PubChem BioAssay AID1985 (Southern Research Specialized Biocontainment Screening …, 2009).

The structures appear in SMILES notation. The whole screen tested about 2,300 compounds, of which about 1,000 (43%) were called active. So high a share suggests a set chosen from earlier hits. The list shows a part of the results. Results with a measured potency or affinity are listed apart. A number with no mark means an inactive call. How the calls were made is not given here.

The test in a line: PhoP regulon inhibitor project modified counter assay, GFP fluorescence readout, dose response (AID 1985). The settings on record: S. Typhi, 4 h; series mostly up to 150 µM; inhibition: at the top concentration.
By inhibition is commonly meant the drop in the measured response relative to a control, in per cent. For the molecule `COCCN1CC(=O)N2C(c3cccc(OC)c3)c3[nH]c4ccccc4c3C[C@H]2C1=O` (some centres undefined), the “inhibition” value was 10.3%.
For `Cc1ccc2c(c1)C1CN(C)CCC1N2C(=O)COc1ccccc1F` (centres undefined) the value was 21.9%; for `c1ccc(CN2CCC(Nc3nc(-c4cccs4)nc4ccccc34)CC2)cc1`, 17.1%; for `CCOC(=O)c1cc(-c2ccc(F)cc2)n(CCC(=O)NC2CCN(Cc3ccccc3)CC2)c1C`, -13%.
For the molecule `c1ccc(CN2CCC(N3CCN(Cc4ccc5c(c4)OCO5)CC3)CC2)cc1`, the “inhibition” value is -25.1%.
For `c1ccc(CN2CCC(Nc3nc(-c4ccccc4)nc4ccccc34)CC2)cc1` the value was 32.4%; for `Cc1ccccc1C(=O)c1cccn1CC(=O)NCCC1=CCCCC1`, 13.5%; for `Cc1cc2ccccc2c(=O)n1CC(=O)NCCC1=CCCCC1`, 10.5%.
For the molecule `Clc1ccc(OCc2nc(-c3ccc(Br)o3)no2)cc1`, the “inhibition” value was -12.4%.
The value for `CN1CCN(c2ccccc2NC(=O)c2cc3c(s2)-c2ccccc2OC3)CC1` was -16.3%; that for `NCC/C=C1/c2ccccc2CSc2ccccc21` was -35.5%.
For `c1ccc2c(Nc3nnc(-c4ccncc4)s3)cccc2c1` the value was 15.6%; for `O=C(Nc1ccc(N2CCOCC2)cc1)c1ccc(S(=O)(=O)NCc2ccco2)cc1`, 12%; for `CCc1cccc(NC(=O)CSC2=NS(=O)(=O)c3ccccc32)c1`, 37.1%.
For `O=C(CNC(=O)Cn1ccc2ccccc2c1=O)NCCCN1CCCCCC1` the value was -3.62%.
Turning to `O=C1CCCN1CCC1CCN(C2CC(=O)N(c3ccc(Cl)cc3)C2=O)CC1` (centres undefined), the “inhibition” value was 3.09%.
The value for `CC(NCC(O)COCCC12CC3CC(CC(C3)C1)C2)c1ccccc1` (centres undefined) was 3.19%; that for `CS(=O)(=O)c1cnc2c(-c3ccsc3)cnn2c1N` was -32.5%; that for `O=C(CCSCc1ccccc1F)NCc1cccs1` was 0.85%.
The value for `CC(OC(=O)Cc1coc2cc3c(cc12)CCC3)C(=O)NCc1ccc2c(c1)OCO2` (centres undefined) was -2.07%; that for `COc1cc2[nH]c(=S)n(CC3CCCO3)c(=O)c2cc1OC` (centres undefined) was -1.07%.
For `Cc1cn([C@H]2C[C@H](N=[N+]=[N-])[C@@H](CO)O2)c(=O)[nH]c1=O` the value was -20.3%; for `Cc1ccc(NC2OC(CO)C(O)C(O)C2O)cc1` (centres undefined), 6.18%.
As for `O=C(COC(=O)CNC(=O)c1ccccc1)Nc1ccc(F)c([N+](=O)[O-])c1`, the “inhibition” value is 4.84%.
The value for `Cc1[nH]nc2c1C(c1ccc(-c3ccccc3C#N)o1)C(C#N)=C(N)O2` (centres undefined) was -8.42%; that for `O=C(NCc1cccs1)C(=O)NCC(c1ccco1)N1CCN(c2ccc(F)cc2)CC1` (centres undefined) was 0.62%.
In the case of `CCCN(CCC)CC(=O)Nc1cccc2c1OCO2`, the “inhibition” value was 4.86%.
For `O=C(/C=C/c1ccco1)NC(=S)Nc1cccc(-c2nc3ccccc3o2)c1` the value was -12.6%; for `CC(=O)c1cccc(NC(=S)NNC(=O)c2ccco2)c1`, 1.31%.
For `O=C(NC(=S)Nc1c(F)cc(F)cc1Br)c1ccc2c(c1)OCCO2` the value was -3.71%.
For `O=C(/C=C/c1ccccc1)NNC(=O)c1ccco1` the value was -23.5%; for `c1csc(-n2nc3ccccc3n2)c1`, -6.55%; for `CC1Cc2ccccc2N1C(=O)CN1C(=O)C(=O)N(Cc2ccccc2)C1=O` (centres undefined), -20.8%.
For the molecule `CC(C)(C)SCCNC(=O)c1ccccc1`, the “inhibition” value is 18.5%.
For the molecule `CCOc1ccc(-c2c[n+]3c(n2-c2ccccc2)CCCCC3)cc1`, the “inhibition” value is -17.4%.
For `COCCCNc1c2c(nc3nnnn13)CCCC2` the value was -4.03%; for `CC(C)(C)c1ccc(OCCNC(=S)Nc2ccccc2)cc1`, -2.57%.
For `C#CCOC(=O)c1ccccc1C(=O)OCC#C`, the “inhibition” value was 12.4%.
`O=C(NCCCNc1ccnc2cc(Cl)ccc12)c1ccccc1F`: the “inhibition” value was -0.31%.
In the case of `C=CCNc1nc(-c2ccccc2)nc(-n2ccnc2)n1`, the “inhibition” value was -15.1%.
On to `CC(Sc1nc2ccccc2o1)C(=O)O` (centres undefined), for which the “inhibition” value was 34.4%.
For the molecule `O=C(CSc1nc2ccccc2o1)c1cc2ccccc2oc1=O`, the “inhibition” value is 25.9%.
For `CN(CCO)CC(O)Cn1cnc2c1c(=O)n(C)c(=O)n2C` (centres undefined) (tested in a mixture with another compound) the value was 9.5%; for `Cc1ccc(N2CC(C(=O)OCc3ccccc3F)CC2=O)cc1` (centres undefined), -10.2%; for `Cc1cc2oc(=O)cc(CN3CCN(C/C=C/c4ccccc4)CC3)c2cc1O`, 19.4%.
For `O=C(O)/C=C/c1cn(-c2ccccc2)nc1-c1cc2ccccc2oc1=O` the value was 10.6%.
For the molecule `Oc1c(Br)cc(Br)cc1Oc1ccc(Br)cc1Br`, the “inhibition” value is -3.41%.
For `Oc1c(Br)cc(Br)cc1C=Nc1cccc2ncccc12` the value was 21.8%; for `Cc1cccc(N/N=C/c2ccc(O)c(O)c2O)c1`, 26.2%.
For `Cc1cc(C)nc(NS(=O)(=O)c2ccc(N3C(=O)C4CC=C(Cl)CC4C3=O)cc2)n1` (centres undefined) the value was -20.4%; for `Cc1cc(C)cc(NC(=O)C(Sc2nnc(C)c(=O)[nH]2)c2ccccc2)c1` (centres undefined), 16.1%; for `Cc1c(C)n(C)c2ccc(C(=O)NCc3cccs3)cc12`, 18.9%.
On to `Cc1cccc2cc(C(c3nnnn3Cc3ccccc3)N3CCN(C)CC3)c(=O)[nH]c12` (centres undefined), for which the “inhibition” value is 23.6%.
The value for `CCN(CC)C(=O)CNC(=O)Cc1ccc(Cl)cc1` was -19.9%; that for `CCCCc1ccc2[nH]cc(CCN)c2c1` was 14.2%; that for `S=C1SCN(Cc2cccnc2)CN1Cc1cccnc1` was 29.1%.
On to `Cc1nc2nc(COc3ccccc3)nn2c(C)c1Cl`, for which the “inhibition” value was 5.1%.
The value for `CC(=O)Nc1cccc(NS(=O)(=O)Cc2ccc(Cl)cc2)c1` was -8.02%; that for `Cc1cc2oc(C(=O)NCc3ccncc3)c(C)c2cc1C` was -7.42%; that for `O=C(Nc1ccc(Nc2ccncc2)cc1)c1ccc([N+](=O)[O-])cc1` was 27.2%.
The value for `O=C(Nc1ccc(N2CCOCC2)c(Cl)c1)c1ccccc1F` was 14.4%.
Regarding `COc1ccc2c(c1)CC1(CN2C)C(=O)NC(=O)N(CCc2ccccc2)C1=O` (centres undefined), the “inhibition” value was 18.7%.
The value for `Cc1ccc(C(=O)O)cc1N=Cc1cc(Br)cc(Br)c1O` was -3.47%.
`Nc1ccc(S(=O)(=O)c2ccc(N)cc2)cc1`: the “inhibition” value was 1.39%.
For `Nc1nonc1-n1nnc(C(=O)N/N=C/c2ccccc2O)c1CN1CCCC1` the value was 38.2%.
The value for `O=C(N/N=C/c1cccnc1)c1cccc(Cl)c1` was -34.7%.
The value for `Nc1cc(=O)[nH]c(=S)n1-c1cccc(C(F)(F)F)c1` was 21.7%.
For `O=C1c2[nH]nc(-c3ccccc3O)c2C(c2ccc(F)cc2)N1CC1CCCO1` (centres undefined), the “inhibition” value is 7.59%.
For the molecule `C=CCNC(=O)NC(=O)COC(=O)/C(C#N)=C/c1ccc(OC)cc1`, the “inhibition” value was 11%.
For `N#CCCn1ncc2ccccc21`, the “inhibition” value was -15.1%.
The value for `Cc1c(C)c2ccc(OC(C)C(=O)N[C@@H](Cc3c[nH]c4ccccc34)C(=O)O)c(C)c2oc1=O` (some centres undefined) was -7.47%.
For `CCN(CC)Cc1c(C(=O)N/N=C/c2cccc3ccccc23)nnn1-c1nonc1N`, the “inhibition” value was -0.25%.
Take `COc1ccc(/C=N/NC(=O)c2cccnc2)cc1`: the “inhibition” value is 10.5%.
The value for `Cc1ccc(N=Cc2cc(Br)cc(Cl)c2O)cc1` was 14.3%.
